Test results: publication PMC5540273 (PLoS ONE, 2017)
Read-outs that look alike come from different tables or passages of the source.

Columns and labels:
WNK1 = settings: concentration: 1 μM,replicates: in singlicate; n = 1
WNK2 = settings: concentration: 1 μM,replicates: in singlicate; n = 1
WNK3 = settings: concentration: 1 μM,replicates: in singlicate; n = 1
WNK4 = settings: concentration: 1 μM,replicates: in singlicate; n = 1
YANK1 = system: T1, YANK1; settings: concentration: 1 μM,replicates: in singlicate; n = 1
T1 construct: gene STK32A

YANK2 = system: T2, YANK2; settings: concentration: 1 μM,replicates: in singlicate; n = 1
T2 construct: gene STK32B

YANK3 = system: T3, YANK3; settings: concentration: 1 μM,replicates: in singlicate; n = 1
T3 construct: gene STK32C

YES = system: T4, YES; settings: concentration: 1 μM,replicates: in singlicate; n = 1
T4 construct: gene YES1

YSK1 = system: T5, YSK1; settings: concentration: 1 μM,replicates: in singlicate; n = 1
T5 construct: gene STK25

YSK4 = system: T6, YSK4; settings: concentration: 1 μM,replicates: in singlicate; n = 1
T6 construct: gene MAP3K19

ZAP70 = settings: concentration: 1 μM,replicates: in singlicate; n = 1
p38-beta = system: T7, p38-beta; settings: concentration: 1 μM,replicates: in singlicate; n = 1
T7 construct: gene MAPK11

p38-delta = settings: concentration: 1 μM,replicates: in singlicate; n = 1
ZAK = settings: concentration: 1 μM,replicates: in singlicate; n = 1
p38-alpha = system: T8, p38-alpha; settings: n = 1
T8 construct: gene MAPK14

p38-gamma = system: T9, p38-gamma; settings: concentration: 1 μM,replicates: in singlicate; n = 1
T9 construct: gene MAPK12

[1] = concentration: 1 μM,replicates: in singlicate
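Note: KINOMEscan kinase panel screen.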

Compound	%Inh (WNK1) [%]	%Inh (WNK2) [%]	%Inh (WNK3) [%]	%Inh (WNK4) [%]	%Inh (YANK1) [%]	%Inh (YANK2) [%]	%Inh (YANK3) [%]	%Inh (YES) [%]	%Inh (YSK1) [%]	%Inh (YSK4) [%]	%Inh (ZAP70) [%]	%Inh (p38-beta) [%]	%Inh (p38-delta) [%]	%Inh (ZAK) [%]	%Inh (p38-alpha; [1]) [%]	%Inh (p38-gamma) [%]	%Inh (p38-alpha; 1 µM) [%]
Cc1ccc(-n2nc(C(C)(C)C)cc2NC(=O)Nc2ccc(OCCN3CCOCC3)c3ccccc23)cc1 [GW839464]	0	1	0	0	0	0	0	32	0	0	0	56	90.5				
CCN(CC)CCCCNc1ncc2cc(-c3c(Cl)cccc3Cl)c(NC(=O)NC(C)(C)C)nc2n1	0	51	0	0	53	32	0	94.6	58	49	0	81	28	1	98.2	26	
C[C@H]1Oc2cc(cnc2N)-c2c(nn(C)c2C#N)CN(C)C(=O)c2ccc(F)cc21	0	2	0	0	0	12	3	2	0	0	0	18	0	0	9	5	
O=C(NCCCN1CCOC1=O)c1cnc(NCc2cc(Cl)ccc2Cl)nc1NC1CCCC1	0	0	0	18	0	0	2	31	0	11	0	0	44	10	9	1	
CCn1c(-c2nonc2N)nc2c(C#CC(C)(C)O)nc(OCCN)cc21.Cl.Cl [GSK902056]	12	24	28	2	12	0	35	19	0	99.7	0	0	16	14	0	0	
CC(C)N1C(=O)Cc2cc(Nc3ncc(C(F)(F)F)c(NCc4cccc(S(C)(=O)=O)c4)n3)ccc21	0	1	0	23	6	0	0	9	0	99.8	62	2	0	0	96.4	0	
CNC(=O)c1ccccc1Sc1ccc2c(/C=C/c3ccccn3)n[nH]c2c1	0	11	0	0	19	0	0	0	0	78	0	15	10	53	5	25	
CCN(CC)CCOc1ccc(Nc2ncc3cc(-c4c(Cl)cccc4Cl)c(=O)n(C)c3n2)cc1 [SB-601273]	26	86	66	42	95.1		27	100	37	99.2	63	98.1	16	94.2	100	18	
O=C(NCCNc1ccnc(NCc2ccc(F)cc2)n1)c1cc2ccccc2s1 [GSK1379944]	10	1	4	3	19	0	7	11	0	27	0	0	40	14	77	0	
C[C@@H](Oc1cc(-c2cnn(C3CCNCC3)c2)cnc1N)c1c(Cl)ccc(F)c1Cl	11	46	0	8	6	0	0	17	0	72	10	25	30	4	2		
CN(C)CCOc1ccc(-c2cc(-c3c[nH]nc3-c3ccccn3)ccn2)cc1 [GW835314]	9	13	0	0	89	0	0	55	0	28	11	4	0	60	16	27	
Cc1occc1-c1nc(N)c(OC[C@@H](N)Cc2c[nH]c3ccccc23)cc1-c1cc2c(C)n[nH]c2cn1 [GSK1660450]	0	5	0	0	96.6	95.2	93.1	40	57	99.7	0	0	22	31		24	
COc1ccc(C[C@@H](CN)NC(=O)c2cc(Br)c(-c3ccnc4[nH]ccc34)s2)cc1.Cl.Cl [GSK1389063]	11	32	5	0	71	46	50	22	100	99.6	0	0	46	0	0	0	
Cc1cc2cn[nH]c2cc1-c1cccc2c(N)c(C(N)=O)nnc12	21	3	23	11	26	0	0	0	0	71	32	2	0	21	0	52	
Cc1n[nH]c2ccc(-c3cc(OC[C@@H](N)Cc4ccccc4)cnc3-c3ccoc3)cc12.O=C(O)C(F)(F)F.O=C(O)C(F)(F)F [GSK507358]	8	11	0	6	72	90.5	47	22	22	99.8	0	0	50	0		33	
NC(=O)c1cc(-c2ccccc2)cc2c(C3CCNCC3)c[nH]c12 [GSK301362]	11	6	17	41	4	0	26	24	1	50	0	0	35	0	0	0	
Cc1cc(C(=O)Nc2ccc(Oc3ccc4nc(NC(=O)C5CC5)cn4n3)cc2)nn1-c1ccccc1	0	0	0	10	0	3	0	25	1	1	0	27	0	48	11	52	
C=CC(=O)Nc1cc2c(Nc3ccc(F)c(Cl)c3)ncnc2cc1OCCCN1CCOCC1 [GW781483]	16	0	20	0	17	0	0	15	0	49	31	0	20	0	19	0	
C[C@@H]1CCN(C(=O)CC#N)C[C@@H]1N(C)c1ncnc2[nH]ccc12	0	0	0	0		0	0	0	0	8	0	13		0	1		
Cl.Oc1cc(-c2nc(-c3ccccc3)[nH]c2-c2ccncc2)ccc1Cl [SB-386023]	0	0	0	38	0	26	0	31	0	0	15	26	0	25		36	85
Cc1ccc2c(-c3ccncc3)c(-c3ccc(F)cc3)nn2c1.Cl [GW461484]	0	0	26	22	31	15	12	0	7	0	0	39	13	14	99.9	12	
CC(C)Nc1cc(-c2ccc3c(N)n[nH]c3c2)nc(N)n1 [GSK2221681]	0	0	0	0	37	0	2	4	14	41	0	0	1	0	0	2	
Cl.Cl.NC[C@H](Cc1ccc(C(F)(F)F)cc1)NC(=O)c1cc(Br)c(-c2ccnc3[nH]ccc23)s1 [GSK1487252]	10	0	13	39	56	69	13	19	30	88	0	0	12	0	0	38	
Cl.Cl.Nc1nc(-c2ccc3c(N)n[nH]c3c2)cc(N2CCCC(NC(=O)c3ccccc3)C2)n1 (centres unmarked) [GSK2286775]	37	10	19	0	0	0	0	14	22	36	0	0	21	100	0	21	
Cl.Cl.NC[C@H](CC1CCCCC1)NC(=O)c1cc(Br)c(-c2ccnc3[nH]ccc23)s1 [GSK1581427]	0	3	5	0	42	0	18	1	0	99.6	0	0	4	0	0	0	
Nc1nc(Nc2ccccc2)cc(-c2ccc3c(N)n[nH]c3c2)n1 [GSK2225749]	5	0	7	0	15	0	6	0	0	46	0	0	0	3	0	0	
CN(C)CC(O)COc1ccc(Nc2nccc(-c3cnn4nc(N5CCOCC5)ccc34)n2)cc1 (centres unmarked) [GW767488]	18	0	18	0	29	0	0	0	17	90	36	23	38	14	6	73	
